Test results: PubChem BioAssay (NCI)
The panel holds about 83,000 compounds, 20% with a hit somewhere; the sample as a whole holds those more often.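 96-well plates, one dose, 48 hours. Percent growth reported; active if below 10.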 The source made the active and inactive calls.

tested on: U251 CNS; assay: NCI-60 one-dose screen, 48 h (100 = growth as untreated, 0 = no growth, -100 = all killed); settings: 10 µM unless noted

Structure (SMILES) | growth
NC(=O)CSSCC(N)=O | 93.4% (inactive)
C=C(C)[C@@H]1CC[C@]2(C(=O)N3CCN(C)CC3)CC[C@]3(C)[C@H](CC[C@@H]4[C@@]5(C)CC[C@H](O)C(C)(C)[C@@H]5CC[C@]43C)[C@@H]12 | -84.8% (active)
O=C1Nc2cc(Cl)ccc2/C1=C\c1c(-c2ccc(F)cc2)nc2ccccn12 | 22.9% (inactive)
CCc1ccc(-c2cn3ccnc3c(-c3ccc4ncn(Cc5ccccc5)c4c3)n2)cc1 | 53.9% (inactive)
CCOC(=O)c1cc(C(=O)c2ccc(OC)c(OC)c2)n2ccc(/C=C/c3cc[n+](CC(=O)c4ccc(OC)c(OC)c4)cc3)cc12 | 95.5% (inactive)
COc1cc(/C=C\c2cc(OC)c(OC)c(OC)c2)cc(NC(=O)/C=C/c2cc(OC)c(OC)c(OC)c2)c1OC | 71% (inactive)
CN1C(N2CCN(S(=O)(=O)c3ccccc3)CC2)=NS(=O)(=O)c2ccccc21 | 99.7% (inactive)
O=C1Nc2ccccc2/C1=C\c1c(-c2ccc(F)cc2)nc2ccccn12 | 93.3% (inactive)
OCc1cnc2ccccc2c1NC1CCCCCC1 | 92.6% (inactive)
Oc1c(Cl)cc(Cl)c(Cl)c1CNCCNCc1c(O)c(Cl)cc(Cl)c1Cl | 10.1% (inactive)
CN1[C@@H]2CC[C@H]1/C(=C\c1ccccc1)C(=O)/C2=C/c1ccccc1 | 16.6% (inactive)
O=C1c2c(c3c4cccc(F)c4[nH]c3c3ccc4ccccc4c23)C(=O)N1O | 26.8% (inactive)
CN(C)CCC(=O)c1ccc([N+](=O)[O-])cc1 | 105% (inactive)
Cc1ccc(-c2nc3ccccn3c2/C=C2/C(=O)Nc3cc(Cl)ccc32)cc1 | 96.4% (inactive)
CC(=O)[C@@H]1CC[C@]2(C(N)=O)CC[C@]3(C)[C@H](CC[C@@H]4[C@@]5(C)CCCNC(C)(C)[C@@H]5CC[C@]43C)[C@@H]12 | 81.7% (inactive)
CC(C)N1C(=O)S/C(=C2/SC(=O)N(C(C)C)C2=O)C1=O | 96.3% (inactive)
NS(=O)(=O)c1ccc(CCN2C(=O)C3C(C2=O)C2(Cl)C(Cl)=C(Cl)C3(Cl)C2(Cl)Cl)cc1 (stereo unspecified) | 104% (inactive)
Nc1c(S(=O)(=O)O)cc2c3c(cccc13)C(=O)OC2=O | 97.8% (inactive)
O=C(CCN1CCCC1)c1ccc([N+](=O)[O-])cc1 | 98.4% (inactive)

Structure (SMILES) | growth
O=C1Nc2ccc(F)cc2/C1=C\c1c(-c2ccccc2)nc2ccccn12 | 82.7% (inactive)
O=Cc1ccc(-c2cn3ccnc3c(-c3ccc4ncn(Cc5ccccc5)c4c3)n2)cc1 | 68% (inactive)
N#C/C(=C\c1ccc(C(F)(F)F)cc1)c1cc2ccccc2[nH]1 | 105% (inactive)
O=C1c2cccc3c(-c4ccc5c(c4)ncn5C4CCCCC4)ccc(c23)C(=O)N1c1nc2ccccc2s1 | 86.9% (inactive)
Cc1cccc(-c2cn3ccnc3c(-c3ccc4ncn(Cc5ccccc5)c4c3)n2)c1 | 80.6% (inactive)
CCOC(=O)C1=C(CCl)NC(=O)NC1c1ccc2c(c1)OCO2 (stereo unspecified) | 18.5% (inactive)
CCCN1[C@@H]2CC[C@H]1/C(=C\c1ccc(OC)c(OC)c1)C(=O)/C2=C/c1ccc(OC)c(OC)c1 | 40.7% (inactive)
COc1ccc(C(=O)C2C(C#N)C(C#N)C3c4ccccc4C=CN23)cc1 (stereo unspecified) | 93.6% (inactive)
O=C(C[n+]1cccc2ccccc21)c1ccc(O)c(O)c1 | 91.1% (inactive)
COc1ccc(C(=O)c2nc3ccccc3n2CC(=O)c2ccc(F)cc2)cc1 | 90.5% (inactive)
CC(=O)[C@@H]1CC[C@]2(CO)CC[C@]3(C)[C@H](CC[C@@H]4[C@@]5(C)CCCNC(C)(C)[C@@H]5CC[C@]43C)[C@@H]12 | 108% (inactive)
NS(=O)(=O)c1ccc(CCN2C(=O)C=CC2=O)cc1 | 104% (inactive)
Nc1ccccc1NC(=O)c1ccc(-n2nc(-c3ccccc3)c3ccccc32)cc1 | -85.6% (active)
N#CC1C(C#N)C2c3ccccc3C=CN2C1C(=O)c1ccc(Br)cc1 (stereo unspecified) | 100% (inactive)
O=C(CNCCN1CCOCC1)N1c2cccc3cccc(c23)N(C(=O)CNCCN2CCOCC2)C1c1cn(-c2ccccc2)nc1-c1cccc([N+](=O)[O-])c1 | 55.2% (inactive)
C=C(C)[C@@H]1CC[C@]2(C(=O)N[C@H](CO)Cc3ccccc3)CC[C@]3(C)[C@H](CC[C@@H]4[C@@]5(C)CCCNC(C)(C)[C@@H]5CC[C@]43C)[C@@H]12 | -89.7% (active)
O=C1c2cccc3c(-c4ccc5c(c4)ncn5C4CCCCC4)ccc(c23)C(=O)N1CCO | 93.2% (inactive)
O=C(/C(=C\c1ccc([N+](=O)[O-])cc1)S(=O)Cc1ccc(F)cc1)c1ccc(F)cc1 (stereo unspecified) | 10.3% (inactive)
NNC(=O)c1ccc(-n2nc(-c3ccccc3)c3ccccc32)cc1 | 22.6% (inactive)

tested on: PC-3 prostate; assay: as above; settings: 10 µM unless noted

Structure (SMILES) | growth
NC(=O)CSSCC(N)=O | 92.1% (inactive)
C=C(C)[C@@H]1CC[C@]2(C(=O)N3CCN(C)CC3)CC[C@]3(C)[C@H](CC[C@@H]4[C@@]5(C)CC[C@H](O)C(C)(C)[C@@H]5CC[C@]43C)[C@@H]12 | -70.7% (active)
O=C1Nc2cc(Cl)ccc2/C1=C\c1c(-c2ccc(F)cc2)nc2ccccn12 | 12.8% (inactive)
CCc1ccc(-c2cn3ccnc3c(-c3ccc4ncn(Cc5ccccc5)c4c3)n2)cc1 | 49.6% (inactive)
CCOC(=O)c1cc(C(=O)c2ccc(OC)c(OC)c2)n2ccc(/C=C/c3cc[n+](CC(=O)c4ccc(OC)c(OC)c4)cc3)cc12 | 92.8% (inactive)
COc1cc(/C=C\c2cc(OC)c(OC)c(OC)c2)cc(NC(=O)/C=C/c2cc(OC)c(OC)c(OC)c2)c1OC | 29.3% (inactive)
CN1C(N2CCN(S(=O)(=O)c3ccccc3)CC2)=NS(=O)(=O)c2ccccc21 | 98.9% (inactive)
O=C1Nc2ccccc2/C1=C\c1c(-c2ccc(F)cc2)nc2ccccn12 | 62.5% (inactive)
OCc1cnc2ccccc2c1NC1CCCCCC1 | 82.2% (inactive)
Oc1c(Cl)cc(Cl)c(Cl)c1CNCCNCc1c(O)c(Cl)cc(Cl)c1Cl | 44.4% (inactive)
CN1[C@@H]2CC[C@H]1/C(=C\c1ccccc1)C(=O)/C2=C/c1ccccc1 | 36.8% (inactive)
O=C1c2c(c3c4cccc(F)c4[nH]c3c3ccc4ccccc4c23)C(=O)N1O | 32.5% (inactive)
CN(C)CCC(=O)c1ccc([N+](=O)[O-])cc1 | 93.6% (inactive)
Cc1ccc(-c2nc3ccccn3c2/C=C2/C(=O)Nc3cc(Cl)ccc32)cc1 | 70.1% (inactive)
CC(=O)[C@@H]1CC[C@]2(C(N)=O)CC[C@]3(C)[C@H](CC[C@@H]4[C@@]5(C)CCCNC(C)(C)[C@@H]5CC[C@]43C)[C@@H]12 | 65.5% (inactive)
CC(C)N1C(=O)S/C(=C2/SC(=O)N(C(C)C)C2=O)C1=O | 98.2% (inactive)
NS(=O)(=O)c1ccc(CCN2C(=O)C3C(C2=O)C2(Cl)C(Cl)=C(Cl)C3(Cl)C2(Cl)Cl)cc1 (stereo unspecified) | 42.3% (inactive)
Nc1c(S(=O)(=O)O)cc2c3c(cccc13)C(=O)OC2=O | 106% (inactive)
O=C(CCN1CCCC1)c1ccc([N+](=O)[O-])cc1 | 99.8% (inactive)

Structure (SMILES) | growth
O=C1Nc2ccc(F)cc2/C1=C\c1c(-c2ccccc2)nc2ccccn12 | 67.5% (inactive)
O=Cc1ccc(-c2cn3ccnc3c(-c3ccc4ncn(Cc5ccccc5)c4c3)n2)cc1 | 81% (inactive)
N#C/C(=C\c1ccc(C(F)(F)F)cc1)c1cc2ccccc2[nH]1 | 93.9% (inactive)
O=C1c2cccc3c(-c4ccc5c(c4)ncn5C4CCCCC4)ccc(c23)C(=O)N1c1nc2ccccc2s1 | 73.2% (inactive)
Cc1cccc(-c2cn3ccnc3c(-c3ccc4ncn(Cc5ccccc5)c4c3)n2)c1 | 75.2% (inactive)
CCOC(=O)C1=C(CCl)NC(=O)NC1c1ccc2c(c1)OCO2 (stereo unspecified) | 53.9% (inactive)
CCCN1[C@@H]2CC[C@H]1/C(=C\c1ccc(OC)c(OC)c1)C(=O)/C2=C/c1ccc(OC)c(OC)c1 | 44.3% (inactive)
COc1ccc(C(=O)C2C(C#N)C(C#N)C3c4ccccc4C=CN23)cc1 (stereo unspecified) | 84.7% (inactive)
O=C(C[n+]1cccc2ccccc21)c1ccc(O)c(O)c1 | 69.9% (inactive)
COc1ccc(C(=O)c2nc3ccccc3n2CC(=O)c2ccc(F)cc2)cc1 | 83.2% (inactive)
CC(=O)[C@@H]1CC[C@]2(CO)CC[C@]3(C)[C@H](CC[C@@H]4[C@@]5(C)CCCNC(C)(C)[C@@H]5CC[C@]43C)[C@@H]12 | 86% (inactive)
NS(=O)(=O)c1ccc(CCN2C(=O)C=CC2=O)cc1 | 100% (inactive)
Nc1ccccc1NC(=O)c1ccc(-n2nc(-c3ccccc3)c3ccccc32)cc1 | 58.6% (inactive)
N#CC1C(C#N)C2c3ccccc3C=CN2C1C(=O)c1ccc(Br)cc1 (stereo unspecified) | 94% (inactive)
O=C(CNCCN1CCOCC1)N1c2cccc3cccc(c23)N(C(=O)CNCCN2CCOCC2)C1c1cn(-c2ccccc2)nc1-c1cccc([N+](=O)[O-])c1 | 62.4% (inactive)
C=C(C)[C@@H]1CC[C@]2(C(=O)N[C@H](CO)Cc3ccccc3)CC[C@]3(C)[C@H](CC[C@@H]4[C@@]5(C)CCCNC(C)(C)[C@@H]5CC[C@]43C)[C@@H]12 | -84.9% (active)
O=C1c2cccc3c(-c4ccc5c(c4)ncn5C4CCCCC4)ccc(c23)C(=O)N1CCO | 85% (inactive)
O=C(/C(=C\c1ccc([N+](=O)[O-])cc1)S(=O)Cc1ccc(F)cc1)c1ccc(F)cc1 (stereo unspecified) | 7.46% (active)
NNC(=O)c1ccc(-n2nc(-c3ccccc3)c3ccccc32)cc1 | 69.4% (inactive)
